The assay in a line: Vero 76 cell viability after compound exposure – Vero 76 cells, synthesized analogs, cytotoxicity control for West Nile virus antiviral project, SAR follow-up (AID 2414).

The structures appear in SMILES notation. Results with a measured potency or affinity are listed apart. Activity calls are given as the source filed them. No rule for the calls is given here.

In the case of `Cc1cccc2c(=O)n3c(nc12)CCC3`, the compound was called inactive.
As for `OC1c2c(F)cccc2N=C2CCCCCN21` (centres undefined), the entry is “inactive”; as for `O=[N+]([O-])c1ccc2c(c1)C(O)N1CCCC1=N2` (centres undefined), “inactive”.
Take `O=c1c2c(F)cccc2nc2n1CCC2`: the result was inactive.
As for `COc1ccccc1NC(=O)CSc1nc2ccccc2c(=O)n1-c1ccc(F)cc1`, the entry is “inactive”; as for `O=C(CSc1nc2ccccc2c(=O)n1-c1ccc(F)cc1)Nc1ccc2c(c1)OCCO2`, “inactive”.
As for `CCCCN(C(=O)c1ccccc1Cl)c1nc(-c2ccc(OC)cc2)cs1`, the entry is “inactive”; as for `OC1c2c(F)cccc2N=C2CCCCN21` (centres undefined), “inactive”.
To `Nc1ccc2nc3n(c(=O)c2c1)CCC3` belongs “inactive”; to `COc1ccc(NC(=O)CSc2nc3ccccc3c(=O)n2-c2ccc(F)cc2)cc1`, “inactive”.
Consider `COc1ccc(Cn2nc(C)cc2OC(=O)c2c(F)ccc(C)c2F)cc1`, for which the outcome was inactive.
For the compound `OC1c2cc(Br)ccc2N=C2CCCCN21` (centres undefined), the outcome was inactive.
To `Cc1cccc2nc3n(c(=O)c12)CCC3` belongs “inactive”; to `COc1ccc(Cn2nc(C)cc2OC(=O)c2c(F)cccc2F)cc1`, “inactive”; to `COc1ccc(-c2csc(N(CCCBr)C(=O)c3ccccc3Cl)n2)cc1`, “inactive”.
For the compound `Cc1ccc2nc3n(c(=O)c2c1)CCC3`, the outcome was inactive.
Regarding `CCCN(C(=O)c1ccccc1Cl)c1nc(-c2ccc(OC)cc2)cs1`, the compound was called inactive.
For `O=c1c2cc([N+](=O)[O-])ccc2nc2n1CCC2`, the call was inactive.
On to `O=c1c2cccc(Cl)c2nc2n1CCC2`, for which the result was inactive.
As to `COc1ccc(Cn2nc(C)cc2OC(=O)c2ccccc2)cc1`, the compound was called inactive.
To `O=c1c2cc(Cl)cc(Cl)c2nc2n1CCC2` belongs “inactive”; to `O=C(CSc1nc2ccccc2c(=O)n1-c1ccc(F)cc1F)Nc1ccc(N2CCOCC2)cc1`, “inactive”; to `CC(=O)Nc1ccc2nc3n(c(=O)c2c1)CCC3`, “inactive”.
To `Cc1cc(OC(=O)c2c(F)cccc2F)n(Cc2ccccc2)n1` belongs “inactive”; to `O=C(CSc1nc2cccc(F)c2c(=O)n1-c1ccccc1)Nc1ccc2c(c1)CCC2`, “inactive”; to `COc1ccc(-c2csc(N(Cc3ccccc3)C(=O)c3ccccc3Cl)n2)cc1`, “inactive”.
Take `O=c1c2cc(I)ccc2nc2n1CCC2`: the call was inactive.
As for `CC1CC(C)CN(C(=O)CSc2nc3ccccc3c(=O)n2-c2ccc(F)cc2)C1` (centres undefined), the entry is “inactive”.
In the case of `OC1c2cc(Cl)cc(Cl)c2N=C2CCCN21` (centres undefined), the outcome was inactive.
As to `CC1(O)c2cc(Br)ccc2N=C2CCCN21` (centres undefined), the compound was classed as inactive.
Turning to `OC1c2c(F)cccc2N=C2CCCN21` (centres undefined), the result was inactive.
As for `COc1ccc(-c2csc(N(C)C(=O)c3ccccc3Cl)n2)cc1`, the entry is “inactive”; as for `OC1c2cc(I)ccc2N=C2CCCN21` (centres undefined), “inactive”; as for `O=C(CSc1nc2ccc(F)cc2c(=O)n1-c1ccccc1)Nc1ccc2c(c1)CCC2`, “inactive”.

The values are drawn from PubChem BioAssay AID2414 (Southern Research Specialized Biocontainment Screening …, 2010).
